Here are results for eight molecules from PubChem BioAssay (NCI).

Compounds without any hit were thinned out: in the full panel of roughly 83,000, 20% have a hit.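 The endpoint reported here, percent growth, reads 100 for growth as untreated, 0 for no net growth and -100 for all cells dead.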 Unmarked numbers belong to inactive results. The source made the active and inactive calls. Rule for the calls: active = growth percent below 10; inactive = the rest.

Test systems include DU-145 prostate; K-562 leukemia; MALME-3M melanoma; MDA-MB-231 breast; RXF 393 renal; SF-268 CNS; SF-295 CNS; SF-539 CNS; UACC-257 melanoma; M14 melanoma; HCT-15 colon; HT29 colon; SNB-75 CNS; SNB-19 CNS; U251 CNS; PC-3 prostate; SK-MEL-5 melanoma; UACC-62 melanoma; LOX IMVI melanoma; SK-MEL-28 melanoma.
What all share (assay): NCI-60 one-dose screen, 48 h (100 = growth as untreated, 0 = no growth, -100 = all killed)
What all share (details): 10 µM unless noted

As to `O=C1c2c(c3c4ccc(Br)cc4oc3c3[nH]c4ccccc4c23)C(=O)N1O`, the growth in the assay on DU-145 prostate is 38.4%; in the assay with K-562 leukemia, 30.4%; in the assay with MALME-3M melanoma it was 1.92% (active); with MDA-MB-231 breast, 80.1%; in the assay on RXF 393 renal, 31.7%; in the assay with SF-268 CNS, 13.9%. For the same molecule, the growth in the assay with SF-295 CNS is 34.4%; with SF-539 CNS it was 7.26% (active); with UACC-257 melanoma, 83.6%; in the assay on M14 melanoma, 30.9%; in the assay on HCT-15 colon it was 19%; in the assay on HT29 colon, 8.99% (active). In addition, the growth was 4.21% (active) in the assay on SNB-75 CNS; 29.7% in the assay on SNB-19 CNS; 22.8% in the assay on U251 CNS; 40.9% in the assay on PC-3 prostate; -71.8% (active) in the assay on SK-MEL-5 melanoma; -2.55% (active) in the assay with UACC-62 melanoma. For the same molecule, the growth was 6.55% (active) with LOX IMVI melanoma and -0.104% (active) in the assay on SK-MEL-28 melanoma.

For `Cc1ccc(-c2nc(N3CCNCC3)c3oc(-c4ccccc4)nc3n2)cc1`, the growth in the assay on DU-145 prostate is -93.1% (active); in the assay on K-562 leukemia it was -73.3% (active); in the assay with MALME-3M melanoma, -29.5% (active); in the assay with MDA-MB-231 breast, -79.2% (active); with RXF 393 renal it was -74.1% (active); with SF-268 CNS, 7.93% (active). The growth was -23.2% (active) with SF-295 CNS; -91% (active) in the assay on SF-539 CNS; 91.2% with UACC-257 melanoma; -92.3% (active) in the assay with M14 melanoma; -77.7% (active) in the assay with HCT-15 colon; -93.8% (active) in the assay with HT29 colon. Moreover, the growth was 85.4% with SNB-75 CNS; 16.7% with SNB-19 CNS; -98.2% (active) in the assay on U251 CNS; -81.5% (active) in the assay on PC-3 prostate; 70.9% with SK-MEL-5 melanoma; 91.3% with UACC-62 melanoma. The results for the growth in the assay with LOX IMVI melanoma and with SK-MEL-28 melanoma were -89.1% (active) and -81.3% (active), respectively.

Take `COc1cc(CNS(=O)(=O)c2ccc(C)cc2)ccc1OCc1cn(-c2ccc(F)cc2)nn1`: the growth is 95.9% with DU-145 prostate; 65.3% with K-562 leukemia; 94.9% in the assay with MALME-3M melanoma; 91% with MDA-MB-231 breast; 93.2% in the assay on RXF 393 renal; 91.8% in the assay on SF-268 CNS. For the same molecule, the growth was 90.1% in the assay on SF-295 CNS; 89.3% in the assay with SF-539 CNS; 89.9% with UACC-257 melanoma; 97.1% in the assay with M14 melanoma; 92.5% with HCT-15 colon; 85.1% in the assay with HT29 colon. Moreover, the growth in the assay with SNB-75 CNS was 81%; in the assay on SNB-19 CNS it was 102%; with U251 CNS it was 97.3%; with PC-3 prostate it was 83.6%; with SK-MEL-5 melanoma it was 56.7%; in the assay on UACC-62 melanoma, 71.8%. Also, the values for the growth in the assay on LOX IMVI melanoma and in the assay on SK-MEL-28 melanoma were 102% and 87.9%, respectively.

As to `COc1ccc(/C(C)=C(/c2ccc(OCCCN(C)C)cc2)c2ccc(OC(=O)Cc3ccccc3)cc2)cc1`, the growth in the assay with DU-145 prostate was 94.2%; in the assay on K-562 leukemia, 11.9%; in the assay with MALME-3M melanoma, 95%; in the assay on MDA-MB-231 breast, 59.7%; in the assay with RXF 393 renal, 67.8%; in the assay with SF-268 CNS, 76%. Also, the growth is 51.3% with SF-295 CNS; 76.1% in the assay on SF-539 CNS; 82.1% in the assay with UACC-257 melanoma; -19.6% (active) in the assay on M14 melanoma; 54.6% with HCT-15 colon; 7.51% (active) in the assay with HT29 colon. Further, the growth in the assay on SNB-75 CNS was 79%; in the assay with SNB-19 CNS, 90%; with U251 CNS, 55.1%; in the assay on PC-3 prostate it was 71.9%; in the assay on SK-MEL-5 melanoma, 79.5%; in the assay with UACC-62 melanoma, 70.2%. The results for the growth in the assay with LOX IMVI melanoma and with SK-MEL-28 melanoma were -5.23% (active) and 70.8%, respectively.

As for `CCOC(=O)Cn1c(O)c(N=Nc2ccc(S(N)(=O)=O)cc2)c2cc(Br)ccc21`, the growth with DU-145 prostate is 78.7%; in the assay with K-562 leukemia, 65.4%; in the assay on MALME-3M melanoma, 79.5%; with MDA-MB-231 breast, 67.6%; in the assay on RXF 393 renal, 43.3%; in the assay with SF-268 CNS, 97.2%. Moreover, the growth in the assay on SF-295 CNS is 96.8%; with SF-539 CNS it was 16%; in the assay on UACC-257 melanoma, 96.3%; with M14 melanoma, 87.8%; in the assay with HCT-15 colon it was 85.4%; with HT29 colon it was 63.7%. Besides, the growth in the assay on SNB-75 CNS was 78%; in the assay with SNB-19 CNS, 91.4%; with U251 CNS it was 86.2%; in the assay with PC-3 prostate, 70.8%; in the assay with SK-MEL-5 melanoma, 88.3%; with UACC-62 melanoma, 83.3%. Also, the growth is 86% in the assay on LOX IMVI melanoma and 85.2% in the assay on SK-MEL-28 melanoma.

Consider `CCN(CC)CCOc1ccc(-c2c(-c3ccccc3)c(=O)oc3ccccc23)cc1`, for which the growth in the assay with DU-145 prostate was 121%; with K-562 leukemia it was 92.1%; in the assay with MALME-3M melanoma, 87.2%; in the assay with MDA-MB-231 breast, 88.7%; in the assay with RXF 393 renal, 71.9%; in the assay on SF-268 CNS, 87.4%. Further, the growth is 104% in the assay on SF-295 CNS; 92.6% with SF-539 CNS; 86.3% with UACC-257 melanoma; 88.2% in the assay on M14 melanoma; 72.2% in the assay with HCT-15 colon; 51.7% in the assay on HT29 colon. Also, the growth was 81.8% in the assay on SNB-75 CNS; 90.7% with SNB-19 CNS; 85.5% in the assay on U251 CNS; 64.9% in the assay on PC-3 prostate; 71.6% in the assay on SK-MEL-5 melanoma; 82.7% with UACC-62 melanoma. For the same molecule, the growth was 81.3% in the assay on LOX IMVI melanoma and 98.6% in the assay with SK-MEL-28 melanoma.

`CCCCCCCCCCCCCCCC(N)c1ccccc1` (stereo not given): the growth was -62.9% (active) with DU-145 prostate; 0.445% (active) in the assay with K-562 leukemia; 79.5% with MALME-3M melanoma; -71.9% (active) in the assay with MDA-MB-231 breast; -89.4% (active) in the assay with RXF 393 renal; -38.9% (active) with SF-268 CNS. Further, the growth with SF-295 CNS was -49.5% (active); in the assay with SF-539 CNS, 88.4%; with UACC-257 melanoma it was 82.6%; in the assay with M14 melanoma, 3.85% (active); in the assay on HCT-15 colon, -73.9% (active); in the assay on HT29 colon, -65.3% (active). In addition, the growth is 66.2% in the assay with SNB-75 CNS; 23.9% in the assay on SNB-19 CNS; -93.2% (active) in the assay on U251 CNS; 5.14% (active) with PC-3 prostate; 87.8% with SK-MEL-5 melanoma; 79.2% in the assay with UACC-62 melanoma. Moreover, the values for the growth in the assay on LOX IMVI melanoma and in the assay on SK-MEL-28 melanoma were -100% (active) and 85.3%, respectively.

Turning to `Cn1c(=O)c2c(nc(NC3=NS(=O)(=O)c4ccccc43)n2CC(=O)N2CCc3ccccc32)n(C)c1=O`, the growth in the assay on DU-145 prostate was 106%; with K-562 leukemia, 114%; in the assay with MALME-3M melanoma, 103%; in the assay on MDA-MB-231 breast, 94.3%; with RXF 393 renal, 92.7%; with SF-268 CNS, 97.5%. Besides, the growth in the assay on SF-295 CNS is 105%; in the assay on SF-539 CNS, 98.1%; in the assay on UACC-257 melanoma, 94.9%; in the assay with M14 melanoma it was 89.1%; in the assay on HCT-15 colon, 101%; with HT29 colon, 101%. Moreover, the growth with SNB-75 CNS is 94.9%; in the assay on SNB-19 CNS, 101%; in the assay with U251 CNS, 101%; in the assay on PC-3 prostate, 104%; in the assay with SK-MEL-5 melanoma, 101%; in the assay with UACC-62 melanoma it was 97.6%. The growth in the assay on LOX IMVI melanoma is 91.2%; with SK-MEL-28 melanoma, 105%.
